Out of some 360,000 compounds screened, about 11,000 (3.1%) were called active. Another 2% or so got no clear call; they are omitted. Only a selection was taken, and actives are over-represented in it overall. Values without a mark were called inactive. No stated cut-off is given here; in the data, active means fluorescence intensity above about 16000; inconclusive means no clear call, values can overlap the other calls; inactive means below that.
Experiment: compound fluorescence in toxin protease inhibitor counterscreen, primary screen, artefact control for toxin protease inhibitor project, biochemical, multiplex microsphere, HTS (AID 624483)
Settings: compound autofluorescence counterscreen, microsphere flow cytometry; active compounds read high

SMILES	fluorescence intensity
NC(c1ccccc1)c1csc(NC(=O)Nc2cccc(C(F)(F)F)c2)n1 (stereo unspecified)	3690
CC(=O)Nc1cccc(-c2cc(NC=O)c3ncc(-c4ccc(F)c(Cl)c4)n3c2)c1	4090
COC(=O)c1ccc2nc(-c3ccc(Cl)cc3)c(Cc3cccc(F)c3)n2c1	6340
CC(=O)c1c(C)n([O-])c2ccccc2[n+]1=O	23100 (active)
CCN(CC(=O)Nc1c(F)cccc1F)C(=O)c1cnc(C)cn1	4920
CC(C)CCNC(=O)CN(C(=O)Cn1nnc(-c2ccc(F)cc2)n1)C1CCCC1	7590
CC(C)N(C(=O)CSc1nc(COc2ccccc2)nc2ccccc12)C(C)C	3830
COc1ccc(-c2csc(N3CCN(Cc4ccc5c(c4)OCO5)CC3)n2)cc1	23000 (active)
CCN(CC)CCCNC(=O)c1cc(-c2cccc(Cl)c2)on1	22000 (active)
Cc1ccc(CN(CC(=O)NC2CCCCC2)C(=O)c2csnn2)cc1	5650
COc1ccccc1Cc1c(-c2ccc(Cl)cc2)nc2ccc(Cl)cn12	8280
O=C(CCN1C(=O)c2ccccc2C1=O)C1=NN[C@@H]2C(=O)N(c3ccc(F)cc3)C(=O)[C@H]12	2580
CCc1nc2c(OCCOc3ccc(F)cc3)cccn2c1N(C)C(=O)c1ccccc1F	3010
CCCCC(CC)C(=O)Nc1ccc(Cl)cn1 (stereo unspecified)	21400 (active)
O=C(Nc1sc2c(c1-c1nc3ccccc3[nH]1)CCCC2)C1CC1	3170
NS(=O)(=O)c1ccc(Nc2nc(-c3ccccc3)cs2)cc1	23200 (active)
CCOC(=O)c1cnc2nc(SCc3ccccc3Cl)[nH]n2c1=O	4010
CCOC(=O)Cc1csc(NC(=O)CSc2nnc(-c3cccnc3)n2Cc2ccco2)n1	4600
COc1cccc2cc(C(=O)NCc3ccc(C)cc3)c(=N)oc12	4920
COc1cc(C2NC(=O)NC(c3ccccc3)=C2C(C)=O)c(Br)cc1OCC(N)=O (stereo unspecified)	3130
Cc1ccc(NC2=NC(c3ccccc3)n3c(nc(C)cc3=O)N2)cc1 (stereo unspecified)	3910
O=C1c2cccc3c([N+](=O)[O-])ccc(c23)C(=O)N1CC1CCCO1 (stereo unspecified)	3530
CCCCNC(=O)C[C@@H]1C[C@@]2(C(=O)OCC)CCC=C2N(Cc2cccc3ccccc23)C1=O	5990
Cc1nn(Cc2ccccc2)c(C)c1NS(=O)(=O)c1ccccc1	5640

SMILES	fluorescence intensity
Cc1ccc2c(c1)nnc1nnc(SCC(=O)O)n12	6320
COc1ccc2nc(-c3ccccn3)ccc2c1	4000
CC1(C(=O)NS(=O)(=O)c2cccc(F)c2)CCN1C(=O)Cc1ccc(Cl)cc1Cl (stereo unspecified)	3750
COC(=O)c1nc(NC(=O)c2ccc(F)cc2)n[nH]1	3910
CC(OC(=O)CN1C(=O)c2ccccc2C1=O)C(=O)c1ccccc1 (stereo unspecified)	8630
COc1ccc(S(=O)(=O)N(C)C)cc1NC(=O)CSc1ncccn1	2020
Cc1ccc(S(=O)(=O)N(CC(O)CN2CCCCC2)c2cccc([N+](=O)[O-])c2)cc1 (stereo unspecified)	3000
Cc1cc(N2CCN(Cc3ccc4c(c3)OCO4)CC2)n2ncnc2n1	21200 (active)
COc1ccc(/C=N/n2nnnc2N)cc1OC	4170
CC(=O)NC1=NC(=O)CS1	22000 (active)
Cc1cc(Br)cn2c(Cc3ccsc3)c(-c3ccc(C#N)cc3)nc12	4980
CC(C)CC(NC(=O)C1CCCN1C(=O)[C@@H](C)NC(=O)OCc1ccccc1)C(=O)NCC(N)=O (stereo partly specified)	3990
O=C(O)C1CCCN1S(=O)(=O)c1ccc2c(c1)CCC2 (stereo unspecified)	7810
COc1ccc2c(c1)CCc1c(C(=O)Nc3c(C)n(C)n(-c4ccccc4)c3=O)noc1-2	21100 (active)
CCOC(=O)c1ccc(-c2ccc3ncnc(N(C)Cc4sccc4C)c3c2)o1	3710
CC(=O)Nc1ccccc1C(=O)C(=O)Nc1ccc(F)cc1	19600 (active)
CCOC(=O)NNc1cc(C(F)(F)F)ccn1	3590
CCCCNC(=O)c1nc(C2CCN(S(=O)(=O)c3ccc(F)c(F)c3)CC2)oc1-c1cccc(C(F)(F)F)c1	5910
CCCCN(CC)C(=O)CN(C)S(=O)(=O)c1cccc2nsnc12	6470
COc1cc(C=C(OC(C)=O)c2ccc3c(c2)OCO3)cc(OC)c1OC	6370
COc1ccc(CNC2CCCCC2)cc1	22800 (active)
COc1cccc(NC(=O)N2CCC(NC(=O)C(Cc3cccc(C)c3)NC(C)=O)CC2)c1 (stereo unspecified)	3850
Cc1nnc(SCC(=O)Nc2ccc(S(=O)(=O)Nc3ccc(Cl)nn3)cc2)s1	5340
CC(=O)c1c(N2CCOCC2)nc(=S)n(Cc2ccccc2)c1C	2990

SMILES	fluorescence intensity
COc1cccc(CNc2nc(NCc3ccccc3OC)nc3ccsc23)c1	2990
COC(=O)c1sccc1NC(=O)c1ccc(Cl)cc1	2980
CC(C)CC(=O)N1CCC(O)(CS(=O)(=O)Cc2ccccc2)CC1	10100
Cc1cccc2cc(CN(C(=O)c3cccs3)c3ccccc3)c(=O)[nH]c12	2690
CCOC(=O)C1=C(CCc2ccccc2)NC(=O)NC1c1ccc2ccccc2c1 (stereo unspecified)	3820
Cc1ccc(S(=O)(=O)NC2CCCCCC2)cc1	3430
COCCOCCn1cnc2ccccc21	9770
COc1cccc(N(CC(=O)NC2CCCC2)C(=O)Cn2nnc(-c3ccc(C)cc3)n2)c1	20000 (active)
CCC1CCCCN1S(=O)(=O)Cc1ccccc1Cl (stereo unspecified)	5020
CCN1CCN(CCCCOc2ccccc2F)CC1	9580
CC1(C(=O)Nc2ccccc2Br)CCN1C(=O)CC1CC1 (stereo unspecified)	4640
C=CCn1c(CNC(=O)c2ccco2)nnc1SCC(=O)c1ccc(OC)cc1	3770
CCc1ccc([C@@H]2CC(=O)[C@@H]3CN(S(=O)(=O)c4ccc(C)cc4)[C@H](c4ccc(Cl)cc4)C[C@@H]3N2S(=O)(=O)c2ccc(C)cc2)cc1	6290
O=C(Nc1ccc(Cl)cc1)C1Cc2c(-c3ccc4c(c3)OCO4)ccnc2O1 (stereo unspecified)	3410
Cc1nc2ccccc2c2oc(C(=O)NCCCN3CCC(C)CC3)cc12	6790
Cc1cc(Cl)ccc1NNC(=O)c1snnc1C	3890
C=CCc1cccc2cc(C(=O)N3CCN(C(=O)OCC)CC3)c(=O)oc12	19200 (active)
Cc1ccc(SCC2=NNC(=O)C2)cc1	22700 (active)
CC(C)(C)C1C/C(=C/c2ccco2)C(=O)/C(=C/c2ccco2)C1 (stereo unspecified)	3920
CCCCCc1c(-c2ccc(OC)c(OC)c2)ncn1CCc1ccccc1OC	6300
O=C(Nc1ccccc1)c1ccccc1Br	3570
Cc1nc(N)[nH]c(=O)c1Oc1cccc(C(F)(F)F)c1	6010
COCCN1C(=O)N(c2ccc(Cl)cc2)C(=O)C1CC(=O)Nc1cc(OC)cc(OC)c1 (stereo unspecified)	3750
COc1cccc(C(O)c2ncc(-c3ccc4ccccc4c3)[nH]2)c1 (stereo unspecified)	4120

SMILES	fluorescence intensity
O=C(c1cc2nc(-c3ccccc3)cc(-c3ccccc3)n2n1)N1CCC2(CC1)OCCO2	2800
COc1ccc(C2=NOC(C(=O)NCc3ccco3)C2)cc1OC (stereo unspecified)	21200 (active)
COc1cccc(-c2cc3nc(NCc4ccccc4OC)n(C)c(=O)c3s2)c1	2860
Cc1ccc(-c2cnc(C(O)c3cccc(C)c3C)[nH]2)cc1 (stereo unspecified)	3860
C=CCn1c(COc2ccccc2C)nnc1SCC(=O)O	2820
O=C(/C=C/NCc1ccc(F)cc1)c1ccccc1	2490
O=C(c1cc2ccccc2o1)N1CCN(S(=O)(=O)c2ccc(Cl)s2)CC1	3540
O=C(c1ccco1)N1CCN(C(=S)Nc2cc(F)cc(F)c2)CC1	5420
Cc1cc(C(=O)OCC(=O)Nc2ccc(F)c(F)c2)c(C)o1	21600 (active)
FC(F)(F)Oc1ccccc1C(c1nnnn1C1CCCCC1)N1CCN(C/C=C/c2ccccc2)CC1 (stereo unspecified)	4590
COc1ccc(C(c2nnnn2C2CCCC2)N2CCN(C/C=C/c3ccccc3)CC2)cc1 (stereo unspecified)	5910
CC(=O)Nc1cccc(Nc2ccc(C#N)cc2)c1	6880
O=C(O)c1ccc(COCC(F)(F)F)cc1	16300 (active)
O=C(NCCCN1CCOCC1)c1cc(-c2cccc(O)c2)on1	2910
CCc1nc2ccccc2c(C(=O)NCc2ccc(OC)cc2)c1C	4980
c1ccc(COc2nsnc2N2CCOCC2)cc1	4190
O=C(COC(=O)c1ccccc1C(=O)c1ccccc1)c1ccco1	23700 (active)
COC(=O)c1sc(NC(=O)c2csc3c2CCCC3)nc1C	19100 (active)
COCCNC(=O)c1ccc2nc(Cc3ccc(OC)c(OC)c3)oc2c1	4160
CCC(Oc1ccccc1)C(=O)OCC(=O)Nc1c(C)nn(-c2ccccc2)c1C (stereo unspecified)	3640
O=C(NCCCN1CCOCC1)c1ccc([N+](=O)[O-])cc1[N+](=O)[O-]	4500
O=C(CCN1C(=O)[C@H]2CC=CC[C@H]2C1=O)NCc1nc(-c2ccccc2)no1	4420
CCOC(=O)c1nnn(-c2nonc2-n2cccc2)c1CN1CCOCC1	10800
O=C(NC1CCCCC1)C1CC(=O)N(CCc2ccccc2)C1 (stereo unspecified)	21500 (active)

Reference: PubChem BioAssay AID624483 (NMMLSC, 2012)
